In ChEMBL document CHEMBL1157539, “Thousands of chemical starting points for antimalarial lead identification” (Nature, 2010):

These compounds were tested on Plasmodium falciparum (assay: GSK_TCMDC: Inhibition of Plasmodium falciparum 3D7 in whole red blood cells, using parasite LDH activity as an index of growth. Test compounds present at 2uM).
Type: functional
With `COc1ccc2ncc(F)c(CCN3CCC(NCc4ccc5c(c4)CCO5)CC3)c2n1.Cl` the Inhibition was 100%.
`Cc1cccn2c(=O)c3cc(C(=O)NC(C)c4ccccc4)c(=N)n(CCN4CCOCC4)c3nc12` (stereo not drawn) gave an Inhibition of 100%.
`C#CCNCc1ccc(-c2ccc(-c3nc4cc(C(F)(F)F)ccc4[nH]3)s2)cc1.O=C(O)C(F)(F)F` gave an Inhibition of 98%.
Work on `CCN(CC)CCN(Cc1ccc(-c2ccc(Cl)s2)cc1)C(=O)Cn1c(CCc2cccc(F)c2F)nc(=O)c2ccccc21.O=C(O)C(O)C(O)C(=O)O` yielded an Inhibition of 96%.
`O=C(Cc1ccccn1)Nc1cccc(-c2cccc(-c3nc4cc(C(F)(F)F)ccc4[nH]3)c2)c1` was tested, and the Inhibition was 95%.
In the case of `Cc1cc(NC(=O)Nc2cccc(N(C)C)c2)c2ccccc2n1`, the Inhibition is reported as 97%.

These compounds were tested on Plasmodium falciparum (assay: GSK_TCMDC: Inhibition of Plasmodium falciparum Dd2 in whole red blood cells, using parasite LDH activity as an index of growth. Test compounds present at 2uM).
Type: functional
With `CC(C)NCc1ccc(-c2cccc(NC(=O)c3ccc(F)cc3)c2)cc1.O=C(O)C(F)(F)F` the Inhibition was 7%.
`COCC(=O)N(Cc1ccccc1-c1cccc(CNCc2ccc3c(c2)OCO3)c1)C1CCN(Cc2ccccc2)CC1.O=C(O)C(F)(F)F` gave an Inhibition of 72%.
With `O=C(/C=C/c1ccccc1)N1CCOC(CCN2CCC(c3ccccc3)CC2)(c2ccc(Cl)c(Cl)c2)C1` (stereo not drawn) the Inhibition was 63%.
In the case of `CNC(=O)c1cnc(Nc2ccc3[nH]c(=O)[nH]c3c2)nc1Nc1cccc(OC(C)C)c1.O=C(O)C(F)(F)F`, the Inhibition is reported as 94%.
In the case of `NC(=O)c1sc(-n2cnc3ccccc32)cc1OCc1ccccc1[N+](=O)[O-]`, the Inhibition is reported as 46%.
`O=C(/C=C/c1ccc(Cl)c(Cl)c1)NCCCCCN1CCCN(C(=S)Nc2ccc(Cl)c(Cl)c2)CC1` showed an Inhibition of 0%.
With `O=C(/C=C/c1ccc(Cl)cc1)NCCCCCN1CCN(C(=O)Nc2ccc(Cl)c(C(F)(F)F)c2)CC1` the Inhibition was 5%.
In the case of `Cl.O=c1cc(NCCCNCc2cc3c(Cl)cc(Cl)cc3[nH]2)[nH]c2ccccc12`, the Inhibition is reported as 0%.
`CCN(CCN(C)C)Cc1ccc(-c2ccc(NS(=O)(=O)c3cccc(Cl)c3)cc2)cc1.O=C(O)C(F)(F)F` showed an Inhibition of 40%.
Work on `Cc1cccc2nc(-c3ccc(-c4cccc(NC(=O)C(C)CN5CCN(C)CC5)c4)cc3)[nH]c12` (stereo not drawn) yielded an Inhibition of 51%.
`COc1ccc2nccc([C@@H](O)CN3CCC(NCc4ccc5nc[nH]c(=O)c5c4)CC3)c2c1.O=C(O)C(=O)O` gave an Inhibition of 4%.
`N#Cc1ccc(-c2ccc(C(=O)NC3CCN(CCN4CCC(c5cn(CCOC6CCCCO6)c6ccccc56)CC4)CC3)cc2)cc1` (stereo not drawn) showed an Inhibition of 86%.
`COc1ccccc1C1CCN(C2CCC(NC(=O)c3cc(-c4ccc(Cl)cc4)cs3)CC2)CC1` (stereo not drawn) showed an Inhibition of 100%.
Work on `Cc1ccc2[nH]c(C)cc(=NN=Cc3cccc(F)c3)c2c1` yielded an Inhibition of 99%.
For `O=C(Nc1ccc(N2CCN(Cc3c[nH]c4cc(F)ccc34)CC2)cc1)c1ccccc1-c1ccc(C(F)(F)F)cc1`, the Inhibition was 7%.
Compound `CCCCCN1CCC(NS(=O)(=O)c2ccc(C(=O)Nc3cccc(C(F)(F)F)c3)cc2)C1.O=C(O)C(F)(F)F` (stereo not drawn) has an Inhibition of 0%.
`O=C(Nc1ccc(C(=O)Oc2ccc3ccccc3c2)cc1)N[C@@H](Cc1ccc(O)cc1)C(=O)NC1CCN(Cc2ccc(O)cc2)C1.O=C(O)C(F)(F)F` (stereo partly drawn) gave an Inhibition of 1%.
Work on `O=C(NCCCCCN1CCC(c2c[nH]c3ccccc23)CC1)c1ccc(Cl)c(Cl)c1` yielded an Inhibition of 10%.
With `O=C(/C=C/c1ccc(Cl)cc1)NCCCCCN1CCCN(C(=O)Nc2ccc(F)c(Cl)c2)CC1` the Inhibition was 6%.
In the case of `COc1ccc(CN2CCC(CNCCc3ccccc3Oc3ccccc3)CC2)cc1.O=C(O)C(F)(F)F`, the Inhibition is reported as 56%.
`COc1ccc2[nH]ccc(=NN=Cc3ccc(Cl)cc3)c2c1` gave an Inhibition of 72%.
With `O=C(Cn1c(SCc2cccc(F)c2F)cc(=O)c2ccccc21)N(CCn1ccnc1)Cc1ccc(-c2ccc(C(F)(F)F)cc2)cc1` the Inhibition was 94%.
Compound `CC(C)(CNC(=O)[C@@H]1CCCN(CCOc2ccc(Cl)cc2)C1)c1nc(-c2ccc(Cl)c(O)c2)c(-c2ccncc2)[nH]1.Cl` has an Inhibition of 57%.
`COc1ccc2nccc(NCC3(O)CCC(NCc4cc5c(cn4)OCCO5)CC3)c2n1.Cl` (stereo not drawn) gave an Inhibition of 23%.
Compound `Cc1cc2ncn(-c3ccnc(N4CCN(CCCN5CCCC5)CC4)n3)c2cc1C.O=C(O)C(F)(F)F` has an Inhibition of 49%.
With `COc1ccc2ncc(C)c(CCN3CCC(NCc4ccc5c(n4)NC(=O)CS5)CC3)c2c1.Cl` the Inhibition was 53%.
In the case of `C=C[C@H]1CN(CCCCCCC)CC[C@H]1CC(=O)Nc1cnnc2ccc(OC)cc12.O=C(O)C(=O)O`, the Inhibition is reported as 100%.
